Values without a mark were called inactive.
What was measured:
Test in all cases: log2 ratio of Biotin-Ahx-Ub-VS probe labelling (fragment/DMSO); higher = less target engagement (more negative = stronger competition), active = hit call of the paper (q ≤ 0.05, log2 ratio ≤ -1)
Settings in all cases: compound concentration: 200 uM; treatment time: 3 h
[1] = target: T1, ALG13 (UniProt Q9NP73)
T1 sequence (whole entry): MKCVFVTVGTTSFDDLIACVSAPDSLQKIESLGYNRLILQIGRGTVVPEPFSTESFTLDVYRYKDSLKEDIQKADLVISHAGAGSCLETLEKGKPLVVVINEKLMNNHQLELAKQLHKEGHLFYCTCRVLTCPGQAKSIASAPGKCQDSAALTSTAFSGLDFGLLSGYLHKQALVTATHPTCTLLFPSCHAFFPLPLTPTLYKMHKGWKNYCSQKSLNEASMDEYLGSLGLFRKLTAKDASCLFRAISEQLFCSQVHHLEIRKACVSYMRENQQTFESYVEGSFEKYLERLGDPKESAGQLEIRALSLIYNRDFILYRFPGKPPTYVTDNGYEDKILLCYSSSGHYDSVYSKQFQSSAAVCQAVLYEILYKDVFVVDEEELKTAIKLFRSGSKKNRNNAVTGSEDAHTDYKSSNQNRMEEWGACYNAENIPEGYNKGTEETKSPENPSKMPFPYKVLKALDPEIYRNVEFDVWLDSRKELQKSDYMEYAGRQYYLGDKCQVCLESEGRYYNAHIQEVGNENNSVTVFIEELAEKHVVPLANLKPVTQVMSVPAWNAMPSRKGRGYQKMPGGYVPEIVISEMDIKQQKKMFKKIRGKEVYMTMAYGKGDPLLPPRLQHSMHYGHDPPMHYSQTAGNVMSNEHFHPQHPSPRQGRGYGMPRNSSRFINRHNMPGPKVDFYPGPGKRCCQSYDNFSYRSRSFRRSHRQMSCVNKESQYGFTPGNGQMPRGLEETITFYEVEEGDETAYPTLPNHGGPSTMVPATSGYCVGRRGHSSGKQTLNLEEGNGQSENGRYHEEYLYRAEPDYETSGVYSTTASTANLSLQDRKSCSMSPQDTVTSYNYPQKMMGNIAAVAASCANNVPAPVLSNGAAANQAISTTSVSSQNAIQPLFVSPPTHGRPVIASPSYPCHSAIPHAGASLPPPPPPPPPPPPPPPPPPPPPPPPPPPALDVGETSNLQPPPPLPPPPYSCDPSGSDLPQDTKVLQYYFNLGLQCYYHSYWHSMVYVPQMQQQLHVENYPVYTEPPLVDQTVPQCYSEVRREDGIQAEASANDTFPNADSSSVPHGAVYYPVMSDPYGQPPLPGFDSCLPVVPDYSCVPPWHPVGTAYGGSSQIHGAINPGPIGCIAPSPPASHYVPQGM
Outline: (§1)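 HEK293T lysate (495 µg per sample, in Tris/CHAPS/IGEPAL buffer with protease inhibitors) was exposed in triplicate for 3 h to fragment at 200 µM or to vehicle, then to Biotin-Ahx-Ub-VS at 0.5 µM final for 1 h. Labelled DUBs were enriched on NeutrAvidin, digested with LysC and trypsin, and analysed by diaPASEF LC-MS/MS. Spectronaut label-free quantities were normalised to the global median, and values are average log2 ratios of fragment over vehicle from an unpaired t-test. Only proteins with ≥2 unique peptides were used.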

[2] = target: ATXN3 (UniProt P54252)
Outline: as §1

[3] = target: T2, BAP1 (UniProt Q92560)
T2 sequence (whole entry): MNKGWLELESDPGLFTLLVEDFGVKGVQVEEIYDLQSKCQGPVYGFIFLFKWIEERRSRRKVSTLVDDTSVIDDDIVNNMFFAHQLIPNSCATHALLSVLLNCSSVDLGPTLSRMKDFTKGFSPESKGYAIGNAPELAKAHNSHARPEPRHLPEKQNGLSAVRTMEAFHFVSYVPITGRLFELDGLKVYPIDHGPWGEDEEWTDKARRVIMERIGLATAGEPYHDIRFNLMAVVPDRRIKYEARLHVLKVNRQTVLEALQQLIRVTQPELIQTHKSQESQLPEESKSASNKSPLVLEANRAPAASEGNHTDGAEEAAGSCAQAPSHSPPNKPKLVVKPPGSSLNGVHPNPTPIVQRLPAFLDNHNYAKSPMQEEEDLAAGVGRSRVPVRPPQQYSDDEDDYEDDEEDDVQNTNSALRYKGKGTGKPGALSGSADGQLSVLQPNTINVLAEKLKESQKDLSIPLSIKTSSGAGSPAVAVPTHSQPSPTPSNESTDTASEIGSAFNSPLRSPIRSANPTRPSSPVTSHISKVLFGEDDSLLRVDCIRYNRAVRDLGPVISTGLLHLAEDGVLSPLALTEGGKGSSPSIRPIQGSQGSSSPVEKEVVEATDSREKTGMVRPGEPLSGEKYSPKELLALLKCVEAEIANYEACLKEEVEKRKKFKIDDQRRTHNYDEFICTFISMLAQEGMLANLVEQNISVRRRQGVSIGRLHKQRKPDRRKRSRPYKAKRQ
Outline: as §1

[4] = target: EIF3F (UniProt O00303)
Outline: as §1

[5] = target: EIF3H (UniProt O15372)
Outline: as §1

[6] = target: T3, FAM105A (UniProt Q9NUU6)
T3 sequence (whole entry): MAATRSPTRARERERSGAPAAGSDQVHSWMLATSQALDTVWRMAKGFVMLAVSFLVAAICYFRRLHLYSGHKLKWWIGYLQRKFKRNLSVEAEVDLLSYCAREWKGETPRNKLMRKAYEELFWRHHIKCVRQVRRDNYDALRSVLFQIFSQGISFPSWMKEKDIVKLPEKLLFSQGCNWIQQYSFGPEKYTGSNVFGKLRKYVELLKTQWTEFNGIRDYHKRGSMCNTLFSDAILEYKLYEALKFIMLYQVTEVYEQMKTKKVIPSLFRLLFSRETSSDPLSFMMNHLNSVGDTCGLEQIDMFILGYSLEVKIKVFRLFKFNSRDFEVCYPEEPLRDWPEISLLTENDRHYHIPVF
Outline: as §1

[7] = target: OTUB1 (UniProt Q96FW1)
Outline: as §1

[8] = target: T4, OTUD4 (UniProt Q01804)
T4 sequence (whole entry): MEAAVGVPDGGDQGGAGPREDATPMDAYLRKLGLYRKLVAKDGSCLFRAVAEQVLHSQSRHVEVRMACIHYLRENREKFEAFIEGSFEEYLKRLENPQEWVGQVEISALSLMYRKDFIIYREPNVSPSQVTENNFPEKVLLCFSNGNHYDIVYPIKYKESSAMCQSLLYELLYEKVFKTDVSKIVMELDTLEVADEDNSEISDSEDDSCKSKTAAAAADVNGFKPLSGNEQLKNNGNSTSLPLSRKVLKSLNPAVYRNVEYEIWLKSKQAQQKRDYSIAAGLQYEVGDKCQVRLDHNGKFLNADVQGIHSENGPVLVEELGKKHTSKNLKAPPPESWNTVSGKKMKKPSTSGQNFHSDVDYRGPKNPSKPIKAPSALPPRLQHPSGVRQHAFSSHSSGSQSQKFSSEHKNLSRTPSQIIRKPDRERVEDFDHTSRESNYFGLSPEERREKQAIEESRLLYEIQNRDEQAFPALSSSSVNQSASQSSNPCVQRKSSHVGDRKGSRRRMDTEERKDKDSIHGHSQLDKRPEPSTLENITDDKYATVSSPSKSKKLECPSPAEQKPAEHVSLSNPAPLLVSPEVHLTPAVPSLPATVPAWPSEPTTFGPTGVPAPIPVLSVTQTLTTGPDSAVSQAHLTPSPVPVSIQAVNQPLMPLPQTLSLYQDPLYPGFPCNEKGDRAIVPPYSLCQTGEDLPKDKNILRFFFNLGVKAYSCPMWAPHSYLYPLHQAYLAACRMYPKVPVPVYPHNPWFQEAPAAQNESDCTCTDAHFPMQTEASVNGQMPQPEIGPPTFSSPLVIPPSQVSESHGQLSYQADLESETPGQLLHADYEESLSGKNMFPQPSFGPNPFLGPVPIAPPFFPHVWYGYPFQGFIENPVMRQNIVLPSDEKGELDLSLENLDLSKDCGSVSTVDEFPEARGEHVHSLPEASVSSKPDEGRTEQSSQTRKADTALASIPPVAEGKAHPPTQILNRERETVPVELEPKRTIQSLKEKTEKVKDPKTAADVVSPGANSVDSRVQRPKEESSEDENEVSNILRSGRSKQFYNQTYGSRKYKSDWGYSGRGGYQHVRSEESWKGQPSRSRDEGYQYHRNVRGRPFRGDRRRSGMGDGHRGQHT
Outline: as §1

[9] = target: T5, OTUD5 (UniProt Q96G74)
T5 sequence (whole entry): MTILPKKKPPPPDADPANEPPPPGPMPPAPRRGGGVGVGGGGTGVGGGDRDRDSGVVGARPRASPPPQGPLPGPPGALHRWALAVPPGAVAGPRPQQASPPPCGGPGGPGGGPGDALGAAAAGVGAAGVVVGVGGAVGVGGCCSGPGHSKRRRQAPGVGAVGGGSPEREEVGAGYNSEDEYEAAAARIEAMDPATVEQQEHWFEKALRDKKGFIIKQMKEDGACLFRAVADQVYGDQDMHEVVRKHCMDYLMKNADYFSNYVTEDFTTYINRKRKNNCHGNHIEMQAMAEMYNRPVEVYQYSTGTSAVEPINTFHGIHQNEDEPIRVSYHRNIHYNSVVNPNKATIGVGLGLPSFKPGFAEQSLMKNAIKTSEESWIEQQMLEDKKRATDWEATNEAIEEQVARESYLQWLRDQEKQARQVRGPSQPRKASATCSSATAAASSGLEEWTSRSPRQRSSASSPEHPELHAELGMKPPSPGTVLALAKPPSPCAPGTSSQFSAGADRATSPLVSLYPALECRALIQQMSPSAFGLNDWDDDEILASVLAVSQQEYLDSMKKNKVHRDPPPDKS
Outline: as §1

Sequence of EIF3H (O15372 whole entry): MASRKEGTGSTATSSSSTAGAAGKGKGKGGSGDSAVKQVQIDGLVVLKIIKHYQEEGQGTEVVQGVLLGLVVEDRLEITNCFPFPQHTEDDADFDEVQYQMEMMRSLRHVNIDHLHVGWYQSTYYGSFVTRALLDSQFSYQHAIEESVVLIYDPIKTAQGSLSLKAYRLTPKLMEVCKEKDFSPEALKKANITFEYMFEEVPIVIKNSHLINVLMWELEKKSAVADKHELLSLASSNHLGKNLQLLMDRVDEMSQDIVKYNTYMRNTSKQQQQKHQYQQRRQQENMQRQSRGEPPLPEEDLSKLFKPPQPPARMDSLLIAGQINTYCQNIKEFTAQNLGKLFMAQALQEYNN
Sequence of ATXN3 (P54252 whole entry): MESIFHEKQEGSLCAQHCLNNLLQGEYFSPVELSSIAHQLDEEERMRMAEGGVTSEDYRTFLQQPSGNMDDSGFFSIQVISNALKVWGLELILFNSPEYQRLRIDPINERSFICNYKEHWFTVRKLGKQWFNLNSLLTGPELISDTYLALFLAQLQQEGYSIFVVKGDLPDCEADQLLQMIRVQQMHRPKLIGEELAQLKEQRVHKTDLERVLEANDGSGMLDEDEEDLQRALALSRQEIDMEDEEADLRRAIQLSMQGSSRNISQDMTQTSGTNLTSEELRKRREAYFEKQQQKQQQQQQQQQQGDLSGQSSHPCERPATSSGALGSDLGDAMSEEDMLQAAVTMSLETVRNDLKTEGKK
Sequence of OTUB1 (Q96FW1 whole entry): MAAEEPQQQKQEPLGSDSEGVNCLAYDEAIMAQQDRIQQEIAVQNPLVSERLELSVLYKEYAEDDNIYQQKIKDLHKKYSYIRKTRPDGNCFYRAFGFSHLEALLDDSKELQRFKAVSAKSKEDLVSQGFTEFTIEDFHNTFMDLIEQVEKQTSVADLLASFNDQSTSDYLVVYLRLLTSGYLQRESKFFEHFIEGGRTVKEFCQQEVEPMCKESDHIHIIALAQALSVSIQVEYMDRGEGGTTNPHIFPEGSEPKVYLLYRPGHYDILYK
Sequence of EIF3F (O00303 whole entry): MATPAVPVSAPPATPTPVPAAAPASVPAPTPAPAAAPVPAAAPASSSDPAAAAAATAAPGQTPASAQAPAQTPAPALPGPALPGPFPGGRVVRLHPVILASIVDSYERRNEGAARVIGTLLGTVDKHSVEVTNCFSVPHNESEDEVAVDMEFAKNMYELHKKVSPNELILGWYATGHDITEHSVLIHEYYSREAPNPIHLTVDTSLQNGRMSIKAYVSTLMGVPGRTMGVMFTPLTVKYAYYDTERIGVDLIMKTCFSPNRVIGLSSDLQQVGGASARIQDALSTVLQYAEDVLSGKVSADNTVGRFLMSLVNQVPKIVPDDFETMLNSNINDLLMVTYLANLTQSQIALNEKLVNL

COc1ccc(-c2csc(NC(=O)CCl)n2)cc1
log2 ratio of Biotin-Ahx-Ub-VS probe labelling [1]: -0.0925 | log2 ratio of Biotin-Ahx-Ub-VS probe labelling [2]: -0.907 | log2 ratio of Biotin-Ahx-Ub-VS probe labelling [3]: -2.94 (active) | log2 ratio of Biotin-Ahx-Ub-VS probe labelling [4]: -0.0557 | log2 ratio of Biotin-Ahx-Ub-VS probe labelling [5]: 0.443 | log2 ratio of Biotin-Ahx-Ub-VS probe labelling [6]: -0.207 | log2 ratio of Biotin-Ahx-Ub-VS probe labelling [7]: -0.0658 | log2 ratio of Biotin-Ahx-Ub-VS probe labelling [8]: -0.702 | log2 ratio of Biotin-Ahx-Ub-VS probe labelling [9]: -0.997
